D1 PAM: enhances dopamine response at the human D1 receptor; P21728; HEK293 TREx D1 cells, calcium flux, dopamine EC20 potentiation; potentiation, % at 10 µM; 360,000 compounds, 0.036% hits; AID 504651; in the data active = potentiation above about 30%
Target sequence (P21728 whole entry, looked up): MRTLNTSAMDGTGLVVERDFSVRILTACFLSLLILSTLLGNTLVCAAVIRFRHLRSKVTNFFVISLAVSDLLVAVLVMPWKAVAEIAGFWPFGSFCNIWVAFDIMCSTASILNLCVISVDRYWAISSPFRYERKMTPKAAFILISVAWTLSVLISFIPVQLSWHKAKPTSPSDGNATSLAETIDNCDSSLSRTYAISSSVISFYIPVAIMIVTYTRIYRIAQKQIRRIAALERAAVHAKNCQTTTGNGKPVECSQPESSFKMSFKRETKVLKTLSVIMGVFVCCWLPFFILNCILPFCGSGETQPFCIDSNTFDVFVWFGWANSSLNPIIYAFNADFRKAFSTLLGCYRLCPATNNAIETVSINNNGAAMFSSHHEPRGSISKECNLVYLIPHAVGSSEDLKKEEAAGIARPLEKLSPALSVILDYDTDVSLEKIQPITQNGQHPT
D1 antag: blocks dopamine activation of the human D1 receptor; HEK293 TREx D1 cells, calcium flux, dopamine EC80; hits give low values; 360,000 compounds, 3.2% hits; activity change, negative = inhibition, % at 10 µM; in the data active = activity change below about -30%
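Calcium flux readout: force-coupled, inducible Hek293 Trex D1 line, cells induced overnight at 30 C with tetracycline, dye-loaded 30–90 min at RT. Antagonism scored against EC80 dopamine challenge given 180 s after compound.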
D3 antag: antagonists of human D3 dopamine receptor; P35462; D3R cells, DiscoveRx beta-arrestin luminescence, antagonist mode; hits give low values; max response, negative = inhibition, %; 360,000 compounds, 2.5% hits; AID 652054; in the data active = max response below about -50%; inconclusive = no clear call, values can overlap the other calls
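Cells expressing the human receptor were seeded at 1500 cells/well, incubated overnight at 37 degrees C in 5% CO2, then exposed to library compounds with dopamine controls for 90 minutes at 37 degrees C before luminescent detection.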
D3 ag: D3 dopamine receptor (human) agonism; D3R DiscoveRx beta-arrestin cells, luminescence, 90 min; max activation, %; 410,000 compounds, 0.58% hits; AID 652048; in the data active = max activation above about 30%
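Agonist mode: compounds and dopamine controls were applied to plated cells for 90 min at 37 degrees C after an overnight attachment at 1500 cells/well. Luminescent read-out followed 30 - 60 minutes at room temperature with DiscoveRx detection reagent.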
D1 agonist: agonists of human D1 dopamine receptor; HEK293 T-REx D1 cells, calcium flux, agonist mode; P21728; activation, % at 2 µM; AID 504660; 360,000 compounds, 1% hits; in the data active = activation above about 30%
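Inducible HEK293 T-REx D1 cells, force-coupled to calcium signalling, were plated at 4000 cells/well with tetracycline and held overnight at 30 C. After no-wash calcium dye loading, compound-evoked calcium rise over 180 s flagged agonists.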
Large screens that a line does not name were inactive. Most compounds without a hit are left out; they make up all but 6.1% or so of the library.

CC(=O)c1ccc(S(=O)(=O)N2CCN(CCOc3ccc(Br)cc3)CC2)cc1	D3 ag 49.5
C/C(=N/NC(=O)c1ccccc1)C(=O)O	D1 antag -31.1
CCc1ccccc1OCC(=O)NCC1COc2ccccc2O1 (centres undefined)	none (no result: D1 PAM, D1 antag, D1 agonist)
Cc1cccc(-n2ncc3c(N4CCN(CCO)CC4)ncnc32)c1	none (no result: D3 antag)
S=C(NCc1ccc2c(c1)OCO2)NC1CCN(Cc2ccccc2)CC1	D3 antag -59.8, D1 agonist 37.9
CC(C)(O)C#Cc1ccc(CN2CCN(Cc3ccccc3)C(CCO)C2)s1 (centres undefined)	none
COc1ccc(C=Nc2cccnc2N)cc1	none
CC(=O)Nc1ccc(NC(=O)C2CCN(c3ccc(C(F)(F)F)cn3)CC2)cc1	none
O=c1ccc2cc(O)c(O)cc2o1	D1 antag -41
O=C(O)c1ccc(Cn2cnc3sc4c(c3c2=O)CCCC4)cc1	none
CCOc1ccc2nc(/N=C/c3nc(-c4ccc(Br)cc4)oc3O)sc2c1	D1 agonist 37
COc1ccc(C(C)(C)C)cc1NC(=O)c1cc(S(=O)(=O)N(C)C)ccc1N1CCCC1	D1 antag -51
NC(=Nc1ccc(Cl)cc1)c1ccccc1	D1 antag -53, D1 agonist 71
COc1ccc(NC(=O)CCC(=O)OCc2ccc([N+](=O)[O-])cc2)cc1	D1 antag -31
CCC(=O)N(CCCN(C)C)c1nc(-c2cc(OC)ccc2OC)cs1	D3 antag inconclusive
COC1=CC(=O)c2c(ccc3ncnc(N)c23)C1=O	D3 antag -65 (no result: D1 PAM, D1 antag, D1 agonist)
CC(C)N1CCc2c(sc(NC(=S)NC(=O)c3ccccc3)c2C#N)C1	none
COc1ccc(CNC(=O)Cc2c(C)c3cc4c(C)coc4cc3oc2=O)cc1	none (no result: D3 antag)
CC1(C)CC(=O)C2=C(C1)Nc1ccccc1S2	none
Cc1ccc(-c2cc(C(=O)NC3=NCCS3)c3ccccc3n2)cc1C	none
COc1ccc(/C=c2\s/c(=C/C(=O)c3ccc(C)cc3)[nH]c2=O)c(OC)c1	D1 agonist 136.0
Cc1ccc(OCC(=O)NNC(=S)NC(=O)c2ccc(Br)o2)c(C)c1	D1 agonist 41
COC(=O)c1cc(NC(=O)CC2SC(=Nc3ccccc3)N(CCc3c[nH]c4ccccc34)C2=O)cc(C(=O)OC)c1 (centres undefined)	none
Cc1nc(C)c(-c2csc(Nc3ccc(O)cc3C)n2)s1	D1 antag -32
CSc1ccc(-c2cccc3nncn23)cc1	none (no result: D1 PAM, D1 antag, D1 agonist)
O=C(O)c1cccc(NC(=O)c2cccc(S(=O)(=O)Nc3cccc([N+](=O)[O-])c3)c2)c1	none
CCOC(=O)C1CCCN(S(=O)(=O)c2ccc3c(c2)oc(=O)n3C)C1 (centres undefined)	none (no result: D3 antag)
COc1ccccc1N1CCN(/N=C/c2ccccc2C(=O)O)CC1	D1 antag -50
CC(=O)Oc1ccc2c(c1)C(=O)c1ccccc1CO2	D3 antag inconclusive
COc1ccccc1OCCOCCOc1ccc(C)cc1[N+](=O)[O-]	none
Cn1c(/C=C(\C#N)C(N)=S)ccc1-c1ccc(Br)cc1	D1 antag -37
N#Cc1ccc(C(=O)Nc2cccc(NC(=O)c3ccco3)c2)c(F)c1	none
CCN(CC)c1ccc2cc(-c3nc(-c4cc(OC)c(OC)c(OC)c4)no3)c(=O)oc2c1	D1 agonist 153 (no result: D3 antag)
NC(=O)CN1C(=O)NC2(CCOc3ccccc32)C1=O (centres undefined)	D1 antag -75
Cc1cccc(OCC(=O)Nc2ccc(OCc3cc(=O)n4cc(C)ccc4n3)cc2)c1	none (no result: D3 antag)
CCc1ccc(Cn2c(CNS(=O)(=O)c3ccc(C)c(C)c3)nc3cccnc32)cc1	none (no result: D3 antag)
Cc1ccc(-c2cc(C(=O)O)c3ccccc3n2)s1	D1 antag -46
Cc1nc(NC(=O)c2ccccc2)sc1C1(C)CC(c2c(Cl)cccc2Cl)=NO1 (centres undefined)	D1 antag -36
Cc1ccc(NC(=O)Cn2nnc3ccccc3c2=O)cc1C	D1 antag -39.7
Cn1c(=O)c2c(ncn2CC(O)CNc2ccc(Cl)cc2)n(C)c1=O (centres undefined)	D1 antag -37
OC(CNCCNc1ncccc1C(F)(F)F)Cn1ccc2ccccc21 (centres undefined)	D1 antag -36, D3 antag inconclusive
COc1ccc(/C(C)=N/Nc2ccc(C(=O)O)cc2)cc1OC	D1 antag -31
